Among the test systems are NCI-H23 lung; NCI-H226 lung; HOP-62 NSCLC; NCI-H460 lung; HOP-92 NSCLC; NCI-H522 lung; A549/ATCC NSCLC; 786-0 renal; COLO 205 colon; DU-145 prostate; K-562 leukemia; MALME-3M melanoma; MDA-MB-231 breast; RXF 393 renal; SF-268 CNS; SF-295 CNS; SF-539 CNS; UACC-257 melanoma; M14 melanoma.
What all share (assay): NCI-60 one-dose screen, 48 h (100 = growth as untreated, 0 = no growth, -100 = all killed)
Common to all, as to settings: 10 µM unless noted

The panel holds about 83,000 compounds, 20% with a hit somewhere; the sample as a whole holds those more often.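 Cells were grown in 96-well plates and exposed to the test compound at a single concentration for 48 hours; results are reported as percent growth, with values below 10 considered active.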 A number with no mark means an inactive call. Active and inactive are the calls of the source.

Consider `C#C[C@@]1(O)[C@@H](CO)O[C@@H](n2cnc3c(-c4ccccc4)ncnc32)[C@@H]1O`, for which the growth in the experiment with NCI-H23 lung is 101%; with NCI-H226 lung it was 104%; in the experiment with HOP-62 NSCLC it was 110%; with NCI-H460 lung it was 112%; in the experiment on HOP-92 NSCLC it was 105%; in the experiment on NCI-H522 lung, 94.8%. In addition, the growth is 94.1% in the experiment on A549/ATCC NSCLC; 98.8% in the experiment on 786-0 renal; 109% in the experiment with COLO 205 colon; 109% in the experiment with DU-145 prostate; 105% in the experiment on K-562 leukemia; 103% in the experiment on MALME-3M melanoma. The growth with MDA-MB-231 breast is 126%; with RXF 393 renal, 122%; with SF-268 CNS it was 99%; with SF-295 CNS, 97.7%; in the experiment with SF-539 CNS, 108%; with UACC-257 melanoma, 117%. Moreover, the growth with M14 melanoma was 97.8%.
Regarding `COc1ccc(-c2cs/c(=N\N=C\c3ccc(O)cc3O)n2/N=C/c2ccc(O)cc2O)cc1`, the growth with NCI-H23 lung was -28.5% (active); in the experiment on NCI-H226 lung, -30.5% (active); in the experiment with HOP-62 NSCLC, -38.5% (active); in the experiment with NCI-H460 lung, -10.5% (active); with HOP-92 NSCLC, 2.31% (active); in the experiment on NCI-H522 lung, -35.6% (active). For the same compound, the growth in the experiment with A549/ATCC NSCLC is -21.5% (active); in the experiment on 786-0 renal it was 6.51% (active); with COLO 205 colon, -81.1% (active); with DU-145 prostate, 4.25% (active); in the experiment on K-562 leukemia it was -4.98% (active); with MALME-3M melanoma, -22.5% (active). Also, the growth in the experiment on MDA-MB-231 breast is 1.96% (active); with RXF 393 renal, -35.6% (active); in the experiment with SF-268 CNS, 4.27% (active); in the experiment with SF-295 CNS, -24.4% (active); in the experiment on SF-539 CNS, -33.1% (active); in the experiment with UACC-257 melanoma, -3.6% (active). Further, in the experiment on M14 melanoma, the growth is -19% (active).
As for `Nc1n[nH]c2cccc(C#Cc3cccc(NC(=O)c4cc(N5CCOCC5)cc(C(F)(F)F)c4)c3)c12`, the growth with NCI-H23 lung was 45%; with NCI-H226 lung, 43.9%; in the experiment with HOP-62 NSCLC it was 48.2%; in the experiment on NCI-H460 lung, 47.3%; in the experiment on HOP-92 NSCLC it was 34.1%; in the experiment with NCI-H522 lung, 53.2%. For the same compound, the growth in the experiment with A549/ATCC NSCLC was 69.5%; in the experiment on 786-0 renal, 57.7%; in the experiment on COLO 205 colon, 18.2%; in the experiment on DU-145 prostate, 64.6%; in the experiment with K-562 leukemia it was 4.32% (active); in the experiment with MALME-3M melanoma, -18.1% (active). Moreover, the growth in the experiment on MDA-MB-231 breast was 30%; in the experiment on RXF 393 renal, 38.7%; with SF-268 CNS, 55.8%; in the experiment on SF-295 CNS, 69.1%; in the experiment with SF-539 CNS, 24.6%; in the experiment on UACC-257 melanoma, 45.1%. For the same compound, in the experiment on M14 melanoma, the growth is 19.2%.
Take `CCCCn1c(=O)c(/C=C/C(=O)/C=C/c2ccc(O)c(OC)c2)cc2ccc(Cl)cc21`: the growth in the experiment on NCI-H23 lung is 27.7%; with NCI-H226 lung, -18.4% (active); in the experiment on HOP-62 NSCLC, 59.6%; in the experiment with NCI-H460 lung, 14.5%; with HOP-92 NSCLC, 77.3%; with NCI-H522 lung, -4.4% (active). The growth in the experiment on A549/ATCC NSCLC is 26.4%; in the experiment with 786-0 renal, -0.448% (active); with COLO 205 colon, 29.7%; in the experiment on DU-145 prostate, 19.3%; in the experiment on K-562 leukemia, 6.69% (active); in the experiment with MALME-3M melanoma it was 30.2%. Also, the growth with MDA-MB-231 breast was -11.2% (active); in the experiment on RXF 393 renal, -15.4% (active); in the experiment with SF-268 CNS it was 29.9%; in the experiment with SF-295 CNS, 30.2%; in the experiment on SF-539 CNS it was 52.6%; with UACC-257 melanoma it was 32.1%. Besides, the growth in the experiment with M14 melanoma is 5.1% (active).
With `CC(C)(C)c1ccc2oc(=O)n(SC(Cl)(Cl)Cl)c2c1`, the growth in the experiment with NCI-H23 lung is 95.1%; in the experiment on NCI-H226 lung it was 104%; in the experiment on HOP-62 NSCLC, 94.1%; with NCI-H460 lung, 96.6%; with HOP-92 NSCLC, 106%; in the experiment on NCI-H522 lung, 79%. The growth was 97% in the experiment with A549/ATCC NSCLC; 91.1% in the experiment with 786-0 renal; 106% in the experiment with COLO 205 colon; 111% with DU-145 prostate; 82.4% with K-562 leukemia; 109% in the experiment on MALME-3M melanoma. The growth in the experiment with MDA-MB-231 breast was 104%; with RXF 393 renal, 110%; in the experiment on SF-268 CNS, 98.2%; in the experiment with SF-295 CNS it was 97.1%; with SF-539 CNS it was 97.2%; in the experiment with UACC-257 melanoma, 111%. Also, the growth in the experiment on M14 melanoma is 94.4%.
Regarding `CC(C)(C)c1ccc(O)c(Cc2cc(C(C)(C)C)ccc2O)c1`, the growth with NCI-H23 lung is 94.7%; with NCI-H226 lung it was 89.9%; with HOP-62 NSCLC it was 85.9%; with NCI-H460 lung, 104%; in the experiment on HOP-92 NSCLC, -39.4% (active); in the experiment on NCI-H522 lung it was 87%. For the same compound, the growth in the experiment on A549/ATCC NSCLC is 92.4%; in the experiment on 786-0 renal, 94.2%; with COLO 205 colon, 110%; with DU-145 prostate, 105%; with K-562 leukemia it was 87.1%; in the experiment with MALME-3M melanoma, 104%. For the same compound, the growth with MDA-MB-231 breast was 88.1%; with RXF 393 renal it was 101%; in the experiment with SF-268 CNS, 93.1%; with SF-295 CNS, 109%; in the experiment with SF-539 CNS, 108%; in the experiment with UACC-257 melanoma, 86.6%. Moreover, the growth in the experiment with M14 melanoma is 92.3%.
Consider `COc1cc2cc(c1Cl)N(C)C(=O)C[C@H](OC(=O)[C@H](C)N(C)C(=O)CCS)C[C@]1(C)O[C@H]1[C@H](C)[C@@H]1C[C@@](O)(NC(=O)O1)[C@H](OC)/C=C/C=C(\C)C2`, for which the growth was 23.2% in the experiment with NCI-H23 lung; 69.5% in the experiment on NCI-H226 lung; 18.3% with HOP-62 NSCLC; 7.39% (active) in the experiment on NCI-H460 lung; 4.28% (active) in the experiment on HOP-92 NSCLC; -31.2% (active) with NCI-H522 lung. Also, the growth in the experiment with A549/ATCC NSCLC is 16.3%; in the experiment on 786-0 renal it was 13.8%; with COLO 205 colon it was -65.7% (active); with DU-145 prostate it was 2.17% (active); in the experiment with K-562 leukemia it was 11.7%; in the experiment on MALME-3M melanoma, 64.3%. For the same compound, the growth with MDA-MB-231 breast was 17.8%; in the experiment on RXF 393 renal it was 43.6%; in the experiment with SF-268 CNS, 37.1%; with SF-295 CNS it was 3.96% (active); in the experiment on SF-539 CNS, -17.1% (active); in the experiment with UACC-257 melanoma, 69.3%. For the same compound, the growth in the experiment with M14 melanoma is 1.73% (active).
